LT uptake inh: blocks cellular internalization of anthrax lethal toxin. Cells, anthrax lethal toxin internalization, FRET ratio (460/530). Potency, µM (titrated, usually from 40 µM), actives largely listed as inhibitors. 0.67% of 70,000 active. AID 912; note: nearly all actives have a fitted effect of over 50% in size
AmpC inh det: inhibitors of E. coli AmpC beta-lactamase with detergent. purified AmpC, nitrocefin hydrolysis with detergent. 0.09% of 71,000 active. AID 584. Potency, µM (highest dose often 28.7 µM). P00811; active = well fitted curve in the direction sought with a large enough effect; inconclusive = small, poorly fitted or top-dose-only effect
Target sequence (P00811 whole entry, looked up): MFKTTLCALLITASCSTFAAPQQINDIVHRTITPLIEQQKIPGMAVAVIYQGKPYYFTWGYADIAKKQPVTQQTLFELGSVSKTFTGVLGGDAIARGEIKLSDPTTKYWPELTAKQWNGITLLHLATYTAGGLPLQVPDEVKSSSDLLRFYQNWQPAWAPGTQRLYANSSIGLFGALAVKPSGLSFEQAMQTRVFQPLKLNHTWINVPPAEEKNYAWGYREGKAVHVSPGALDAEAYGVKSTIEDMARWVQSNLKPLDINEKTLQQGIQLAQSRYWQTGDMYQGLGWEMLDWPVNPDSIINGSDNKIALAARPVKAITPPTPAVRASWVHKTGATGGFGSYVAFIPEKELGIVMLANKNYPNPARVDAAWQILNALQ
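E. coli AmpC (5.3 nM) in 20 mM phosphate pH 7.0 with 0.01% Triton X-100, preincubated 15 min RT with compound; nitrocefin (2 uL of 800 uM stock) hydrolysis followed by 480 nm absorbance every 20 s over 4 min.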
SmPrx2 inh: Schistosoma mansoni Prx2 inhibition; Potency, µM; S. mansoni Prx2 activity coupled to TGR/GSH (TGR is thioredoxin glutathione reductase), NADPH fluorescence loss, qHTS; 0.07% of 65,000 active
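Prx2 activity was followed as the loss of NADPH fluorescence (ex 365/em 450 nm), read every 30 sec for 8 min after H2O2 start. The enzyme mix (50 nM Prx2, 25 nM TGR, GSH, NADPH; pH 7.4 phosphate buffer) was incubated with compound for 15 min at room temperature first.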
AmpC inh no det: inhibitors of E. coli AmpC beta-lactamase without detergent. 1.8% of 71,000 active. AmpC nitrocefin hydrolysis, absorbance 480 nm, no detergent. Potency, µM (titrated, usually from 28.7 µM)
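AmpC, 20 mM phosphate pH 7.0; 15 min cpd preinc, RT; start with nitrocefin (800 uM stock); A480 kinetic read, 20 s intervals, 4 min. No-enzyme wells = negative control.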
Each line names hits and unclear results; the compound was inactive in the other large screens; ! = a repeat was not active; [ ] = remark or other dose. The list is not random: actives were taken first. Their share in the collection is about 2.4%. Unless noted, calls come from the whole dose curve.

Cc1ccccc1-c1nc(CS(=O)CC(=O)NCCN2CCOCC2)c(C)o1 (centres undefined)	AmpC inh no det 4µM[single pt active]
O=[As](O)(O)c1ccc(NCc2ccccc2)cc1	none
CCN(CC)c1ccc(NC(=O)CSc2nc3ccccc3c(=O)[nH]2)cc1	AmpC inh no det 10µM[single pt active]
COc1cc2ccc(=O)oc2c(O)c1OCC=C(C)C	LT uptake inh inconclusive
O=C(COc1ccccc1F)c1ccc(O)cc1O	none (no result: SmPrx2 inh)
O=C(Nc1cc(Cl)ccc1O)c1cc2n(n1)C(C(F)(F)F)CC(c1ccc3c(c1)OCO3)N2 (centres undefined)	LT uptake inh inconclusive, AmpC inh no det 7.9µM
Cc1ccccc1C1CC(c2ccccc2)Nc2ncnn21 (centres undefined)	AmpC inh no det 4µM[single pt active]
Cc1onc(-c2c(F)cccc2Cl)c1C(=O)N[C@H]1C(=O)N2[C@H]1SC(C)(C)[C@H]2C(=O)O	AmpC inh det 0.002µM, AmpC inh no det 0.0016µM
C[C@@H]1O[C@@H](O[C@H]2C[C@@H](O)[C@]3(CO)[C@@H]4[C@@H](O)C[C@]5(C)[C@H](C6=CC(=O)OC6)CC[C@@]5(O)[C@H]4CC[C@@]3(O)C2)[C@H](O)[C@H](O)[C@@H]1O	LT uptake inh inconclusive
COc1cccc(-c2nn(C)c3sc(C(=O)NCc4ccco4)cc23)c1	none
Cc1onc(-c2ccccc2Cl)c1C(=O)N[C@H]1C(=O)N2[C@H]1SC(C)(C)[C@H]2C(=O)O	AmpC inh det 0.002µM, AmpC inh no det 0.0016µM
O=C(c1ccccc1)N1CCN(Cc2ccccc2Br)CC1	none
COc1ccc(S(=O)(=O)N2CCN(C)CC2)c2ccccc12	AmpC inh no det 4µM[single pt active]
O=C1C[C@@H]2OCC=C3CN4CC[C@]56c7ccccc7N1[C@H]5[C@@H]2[C@H]3C[C@@H]46	none
CC(=O)c1ccc(OCC(O)CN2CCN(CCO)CC2)cc1 (centres undefined)	AmpC inh no det 3.98µM[single pt active]
Cc1ccc(S(=O)(=O)N2CCCC2C(=O)Nc2ccc(O)cc2)cc1 (centres undefined)	none
Cc1cccc(CNc2ccnc(-c3ccc(N(C)C)cc3)n2)c1	LT uptake inh inconclusive
C#CCN[C@@H](C)Cc1ccccc1	none
Cc1onc(-c2c(Cl)cccc2Cl)c1C(=O)N[C@H]1C(=O)N2[C@H]1SC(C)(C)[C@H]2C(=O)O	AmpC inh det 0.0025µM, AmpC inh no det 0.0016µM
COc1ccc(NC(=O)c2ccc(-c3ccc(-c4noc(C)n4)cc3C)cc2)cc1OCCN(C)C	LT uptake inh 16µM
CCCC[C@@H]1C[C@H]1C(NC(=O)c1ccco1)c1ccc(-c2ccccc2)cc1 (some centres undefined)	AmpC inh no det 13µM[single pt active]
CN(CCC#N)C(=O)Cn1nc(Cc2ccncc2)c2ccccc2c1=O	AmpC inh no det 4µM[single pt active]
CN1C[C@H](C(=O)N[C@]2(C)O[C@@]3(O)[C@H]4CCCN4C(=O)[C@@H](Cc4ccccc4)N3C2=O)C[C@H]2c3cccc4[nH]cc(c34)C[C@@H]21	none
Clc1ccc(-n2nnnc2SCc2c(-c3ccccc3)nc3sccn23)cc1	AmpC inh no det 13µM
COc1cccc(OC)c1OCCNC[C@@H]1CSc2ccccc2O1	LT uptake inh inconclusive
COc1cc2c3cc1Oc1c(O)c(OC)cc4c1[C@@H](Cc1ccc(cc1)Oc1cc(ccc1O)C[C@H]3N(C)CC2)N(C)CC4	LT uptake inh inconclusive
c1ccc2c(-c3nnc4n3CCCCC4)c[nH]c2c1	LT uptake inh inconclusive
CN(C)CCCNCCCN	none (no result: SmPrx2 inh)
CC(N)=O	none (no result: LT uptake inh)
CCCS(=O)(=O)N1CCC(C(=O)N2CCN(Cc3ccccc3)CC2)CC1	none
Cc1onc(-c2c(F)cccc2Cl)c1C(=O)NCc1cccs1	none
Cc1cc(N2CCN(C)CC2)nc2ccc(NC(=O)c3ccc4c(c3)OCO4)cc12	LT uptake inh inconclusive
O=C(Nc1nc(-c2ccc(S(=O)(=O)N3CCCCCC3)cc2)cs1)c1cccs1	LT uptake inh inconclusive, AmpC inh no det 7.9µM
CCN1C[C@@]2(C)CC[C@H](O)[C@@]34[C@@H]5C[C@H]6[C@H](O)[C@@H]5[C@](O)(C[C@@H]6OC)[C@H](C[C@@H]23)[C@H]14	LT uptake inh inconclusive
O=Nc1ccc2oc(=O)ccc2c1	LT uptake inh inconclusive
CCOc1ccccc1NC(=O)CCC(=O)Nc1ccc2nc(N3CCN(C)CC3)cc(C)c2c1	LT uptake inh 13µM
CCN1C[C@@]2(COC(=O)c3ccccc3N3C(=O)C[C@H](C)C3=O)CC[C@H](OC)[C@@]34[C@@H]5CC6[C@@H](OC)C[C@@](O)([C@H]5[C@H]6OC)C(O)([C@@H]13)[C@@H](OC)[C@H]24	LT uptake inh inconclusive
Cc1nc2ccc(S(=O)(=O)NC(C(=O)NCc3cccs3)C(C)C)cc2s1 (centres undefined)	AmpC inh no det 4µM[single pt active]
Cc1ccc(NC(=O)C2CCCN2S(=O)(=O)c2ccc3c(c2)CCC(=O)N3)cc1Cl (centres undefined)	AmpC inh no det 4µM[single pt active]
CC(C)Cc1cc(C(=O)Nc2ccc(F)cc2F)no1	AmpC inh no det 3.98µM[single pt active]
O=C(CCl)c1ccccc1	LT uptake inh 12.6µM (no result: SmPrx2 inh)
CCCC[C@@H]1C[C@H]1C(NC(=O)c1cccnc1)c1ccc(-c2ccccc2)cc1 (some centres undefined)	none
O=C(Nc1nc(-c2cccs2)c(-c2ccccc2)s1)c1ccco1	LT uptake inh 13µM
Cn1nc(-c2ccc(Cl)cc2)c2cc(C(=O)N3CCC(N4CCCCC4)CC3)sc21	none
Cc1ccccc1-c1nc(CS(=O)(=O)CC(=O)NCCN2CCOCC2)c(C)o1	none
Oc1ccc(Cl)cc1Sc1cc(Cl)ccc1O	LT uptake inh 5.01µM!
CCCn1c(-c2ccc(F)cc2)nc2c(N3CCCN(Cc4ccccc4)CC3)nc(C)nc21	LT uptake inh 6.31µM (no result: SmPrx2 inh)
CCN(CC)S(=O)(=O)c1ccc(-c2nnc3sc4cccc(C)c4n23)cc1	LT uptake inh inconclusive, AmpC inh no det 4µM[single pt active]
CCC/C=C(\CCC)C(NC(=O)c1ccc(C(F)(F)F)cc1)c1ccccc1 (centres undefined)	AmpC inh no det 20µM[single pt active]
CC(C)N(Cc1nc(-c2ccccc2)no1)C(=O)CN(C)S(=O)(=O)c1ccccc1	none
CCCC[C@@H]1C[C@H]1C(NC(=O)c1ccco1)c1ccccc1C(F)(F)F (some centres undefined)	LT uptake inh inconclusive
CC1CCN(C(=O)Cn2c(=O)oc3ccccc32)CC1	none
Fc1ccc(C2CC(c3ccccc3)n3ncnc3N2)cc1 (centres undefined)	none
O=C(Cn1ncc2c(=O)oc3ccccc3c21)N1CCCc2ccccc21	none
O=C(Cn1nc(Cc2ccncc2)c2ccccc2c1=O)N1CCc2ccccc2C1	AmpC inh no det 4µM[single pt active]
COc1cccc(-n2c(Cc3cc(=O)[nH]c(=O)[nH]3)nnc2SCC(=O)N2CCCCCC2)c1	AmpC inh no det 4µM[single pt active]
C=C(C)[C@H]1[C@H]2OC(=O)[C@@H]1[C@]1(O)C[C@H]3O[C@]34C(=O)O[C@H]2[C@]14C	none
CC1CCCC(C)N1c1nnc(N)s1 (centres undefined)	AmpC inh no det 3.98µM[single pt active]

Compound activity from PubChem BioAssay.
